Laboratory results as given in PubChem BioAssay (NCI).
“And” between values parts separate entries of the source, which are not always exact repeats. Identical values can stand only once. This is part of a sample that, as a whole, favours compounds with a hit. Of some 79,000 tested, about 15% had one in any assay. The source made the active and inactive calls. No stated cut-off is given here; in the data, active means growth inhibition above about 70%; inactive means the rest. Where a SMILES comes first, the peptide text is derived from it. The star is where a group is joined. Cbz = O=C(OCc1ccccc1)*; OBn = c1ccc(CO*)cc1

assay: NCI Yeast Anticancer Drug Screen. Data for the bub3 strain (AID 167); conditions: S. cerevisiae bub3 mutant strain, hits give high values; at 50.0 µM unless noted
Outline: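 Whole-cell yeast assay. The mutant strain was incubated with compounds, and growth inhibition was determined by comparison with vehicle-treated cells.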

| Structure (SMILES) | growth inhibition |
| --- | --- |
| CCn1nc(C)c2c1C(=O)NC(C)C(=O)N2 (centres undefined) | -22.9% (inactive) |
| Cc1ccc(C2OC3=C(Nc4ccc([N+](=O)[O-])cc4N3)C2=O)cc1 (centres undefined) | -4.35% (inactive) |
| O=C(O)c1cccnc1C(=O)O | -12% (inactive) and -28.2% (inactive) |
| CCCCCCN(CCCCCC)CC(O)c1cc(-c2ccc(Cl)cc2)nc2c(Cl)cccc12 (centres undefined) | -9.5% (inactive) |
| CC(C)(O)C(O)c1ccccc1 (centres undefined) | 1% (inactive) |
| CN(O)C(=O)CCC(NC(=O)CCC(N)C(=O)O)C(=O)NCC(=O)O (centres undefined) | 1.6% (inactive) |
| COC(=O)C(Cc1ccc(O)cc1)NC(=O)C(CC(=O)OCc1ccccc1)NC(=O)OCc1ccccc1 (centres undefined) (Cbz-Asp(OBn)-Tyr-OMe; configuration not given here) | -21.4% (inactive) |
| CC#CC#C/C(=C/C=CC(=O)OC)SC | 6.6% (inactive) |
| CCC(CC)/C(=N/Nc1ccc([N+](=O)[O-])cc1[N+](=O)[O-])C1=CCCCC1 | -7.3% (inactive) |
| NC(=O)C1CC1 | 9.25% (inactive) |
| O=C(NO)c1ccccc1 | -4% (inactive) |
| COc1cccc(C2c3cc4c(cc3OC(C)(O)C2C)OCO4)c1O (centres undefined) | 1.65% (inactive) |
| Cc1cc2nncn2c2ccccc12 | 1.2% (inactive) |
| O=C(NC1(Sc2ccccc2)CC1)c1ccc(Cl)cc1 | 13.8% (inactive) |
| CCOC(=O)Cn1cncc1C | -3.4% (inactive) |
| COc1ccc(N=Nc2nc(N)c(C(N)=O)[nH]2)cc1 | 5.7% (inactive) |
| O=C1NC(=S)S/C1=C/C=C/c1ccccc1 | -5.2% (inactive) |
| CCN(CC)CCOC(=O)c1cc2ccccc2s1 | -1.35% (inactive) |
| CC(C)=NOc1ccccc1[N+](=O)[O-] | -13.2% (inactive) |
| CCCCOC(=O)NC(=O)c1cc2cc(Cl)ccc2oc1=O | 23.1% (inactive) |

assay: NCI Yeast Anticancer Drug Screen. Data for the mlh1 rad18 strain (AID 175); conditions: S. cerevisiae mlh1 rad18 strain growth inhibition, hits give high values; at 50.0 µM unless noted
Outline: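 Vehicle-treated cultures served as the reference for growth inhibition in a yeast strain carrying DNA damage repair alterations exposed to each compound.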

| Structure (SMILES) | growth inhibition |
| --- | --- |
| O=C1c2c(O)ccc(O)c2C(=O)c2c(NCCNCCO)ccc(NCCNCCO)c21 | 41% (inactive) and -16.6% (inactive) |
| CC(O)CNC1=CC(=O)C(=O)c2ccccc21 (centres undefined) | -20.6% (inactive) |
| COCCOC(=O)OCCOC | 11.7% (inactive) |
| COc1ccccc1CN1CCCN(Cc2ccccc2OC)C1c1ccc(N(C)C)cc1 | 49.2% (inactive) |
| NC(=S)Cc1ccncc1 | 2.65% (inactive) |
| CN(C)c1cccc2c(S(=O)(=O)NCCCNCCN)cccc12 | -6.6% (inactive) |
| CCCCCCCCCCCC | -9.9% (inactive) |
| CCSCCC#N | -10.2% (inactive) |
| CCCC1SCC(=O)N1c1nncs1 (centres undefined) | -30.6% (inactive) |
| O=C1C(Br)=C[C@H]2C3C=CC(Br)(C3=O)[C@@H]12 (some centres undefined) | 23.6% (inactive) |
| CC1=CSC2=NCCCCN12 | 16.1% (inactive) |
| Oc1ccccc1-c1cc(-c2ccccc2)nc(NCCCNc2nc(-c3ccccc3)cc(-c3ccccc3O)n2)n1 | 14.2% (inactive) |
| Cc1ccc2nc(NC(=O)C(=O)C(C#N)c3nc4ccccc4s3)sc2c1 (centres undefined) | 19.2% (inactive) |
| CNC(=O)N(CCCC(NC(C)=O)C(=O)NCc1ccccc1)Cc1ccccc1 (centres undefined) | 18.9% (inactive) |
| COC(=O)CC(C)N(c1ccc(Cl)c(Cl)c1)S(=O)(=O)c1ccc(C)cc1 (centres undefined) | 11.1% (inactive) |
| CSC(N)=Nc1cccc2ccccc12 | -41% (inactive) |
| OC(c1ccc(OCc2ccccc2)cc1)c1ccccn1 (centres undefined) | -0.3% (inactive) |
| O=C1NC(=O)c2c(O)cccc21 | 27.9% (inactive) |
| CN(C)c1ccc(/C=C/C(=O)N[C@@H]2C(=O)N3[C@@H]2SC(C)(C)[C@@H]3C(=O)O)cc1 | 12.8% (inactive) |
| CCn1nc(C)c2c1C(=O)NC(C)C(=O)N2 (centres undefined) | -22.4% (inactive) |

| Structure (SMILES) | growth inhibition |
| --- | --- |
| Cc1ccc(C2OC3=C(Nc4ccc([N+](=O)[O-])cc4N3)C2=O)cc1 (centres undefined) | 3.25% (inactive) |
| O=C(O)c1cccnc1C(=O)O | 3.9% (inactive) and 8.65% (inactive) |
| CCCCCCN(CCCCCC)CC(O)c1cc(-c2ccc(Cl)cc2)nc2c(Cl)cccc12 (centres undefined) | 19.9% (inactive) |
| CC(C)(O)C(O)c1ccccc1 (centres undefined) | 1.35% (inactive) |
| CN(O)C(=O)CCC(NC(=O)CCC(N)C(=O)O)C(=O)NCC(=O)O (centres undefined) | -51.8% (inactive) |
| COC(=O)C(Cc1ccc(O)cc1)NC(=O)C(CC(=O)OCc1ccccc1)NC(=O)OCc1ccccc1 (centres undefined) (Cbz-Asp(OBn)-Tyr-OMe; configuration not given here) | 0.55% (inactive) |
| CC#CC#C/C(=C/C=CC(=O)OC)SC | -38.2% (inactive) |
| CCC(CC)/C(=N/Nc1ccc([N+](=O)[O-])cc1[N+](=O)[O-])C1=CCCCC1 | -15.7% (inactive) |
| NC(=O)C1CC1 | -4% (inactive) |
| O=C(NO)c1ccccc1 | 27.8% (inactive) |
| COc1cccc(C2c3cc4c(cc3OC(C)(O)C2C)OCO4)c1O (centres undefined) | -9.9% (inactive) |
| Cc1cc2nncn2c2ccccc12 | 11.2% (inactive) |
| O=C(NC1(Sc2ccccc2)CC1)c1ccc(Cl)cc1 | 18.9% (inactive) |
| CCOC(=O)Cn1cncc1C | -7.1% (inactive) |
| COc1ccc(N=Nc2nc(N)c(C(N)=O)[nH]2)cc1 | -16.6% (inactive) |
| O=C1NC(=S)S/C1=C/C=C/c1ccccc1 | 25.9% (inactive) |
| CCN(CC)CCOC(=O)c1cc2ccccc2s1 | 10.4% (inactive) |
| CC(C)=NOc1ccccc1[N+](=O)[O-] | 12.1% (inactive) |
| CCCCOC(=O)NC(=O)c1cc2cc(Cl)ccc2oc1=O | 18.8% (inactive) |
